Assay [1] relates to Vero E6 infected with SARS-CoV-2. As to the kind of experiment: morphology score (similarity to uninfected cells); higher = more like uninfected cells. As to conditions: 24 h.
The test system is the same in assay [2]. Kind of assay: SARS-CoV-2 infection rate relative to infected DMSO; higher = more infection, active = 60 or less. The conditions noted are these: 24 h.

`CCC(=O)c1cc(-c2ccc(Cl)cc2)n(-c2ccc(S(N)(=O)=O)cc2)c1C` (10 µM) displayed a morphology score in assay [1] of 0.104. For the same molecule, in assay [2], the SARS-CoV-2 infection rate was 102% (inactive).
Molecule `O=C(NOCCO)c1ccc2cncn2c1Nc1ccc(I)cc1F` (0.833333 µM) returned a morphology score in assay [1] of -0.298. Further, the SARS-CoV-2 infection rate in assay [2] was 121% (inactive).
For `CCN1CCN(Cc2ccc(C(=O)Nc3ccc(C)c(Oc4ccc5c(c4)CC(=O)N5)c3)cc2C(F)(F)F)CC1` (0.833333 µM), in that order: 0.0277 and 104% (inactive).
`O=C(O)c1cc2cccc([N+](=O)[O-])c2[nH]1` (10 µM) came in with a morphology score in assay [1] of -0.0876. Also, the SARS-CoV-2 infection rate in assay [2] is 100% (inactive).
Turning to `C=CC(=O)Nc1cccc(Oc2nc(Nc3ccc(N4CCN(C)CC4)cc3)nc3ccsc23)c1` [olmutinib] (0.833333 µM), the morphology score in assay [1] is -0.0965. In addition, in assay [2], the SARS-CoV-2 infection rate was 94.5% (inactive).
For `CCc1ccc(Cc2ccc3c(c2)[C@]2(OC3)O[C@H](CO)[C@@H](O)[C@H](O)[C@H]2O)cc1` [tofogliflozin] (10 µM), in that order: 0.023 and 94.5% (inactive).
For `Cc1ncc(CN2CC=C(c3ccccc3)CC2)c(N)n1` (10 µM), in that order: 0.0617 and 108% (inactive).
In the case of `Cc1ccc(-c2cc(C(F)(F)F)nn2-c2ccc(S(N)(=O)=O)cc2)cc1` [celecoxib] (10 µM), in assay [1], the morphology score came out at 0.193. Moreover, the SARS-CoV-2 infection rate in assay [2] was 102% (inactive).
As for `O=C(O)c1cc(-c2ccccc2)nc2ccccc12` [cinchophen] (10 µM), in assay [1], the morphology score was 0.0922. For the same molecule, the SARS-CoV-2 infection rate in assay [2] was 104% (inactive).
`CC/C(=C(/c1ccc(/C=C/C(=O)O)cc1)c1ccc2[nH]ncc2c1)c1ccc(F)cc1Cl` (10 µM): the morphology score in assay [1] turned out to be 0.0792. In addition, the SARS-CoV-2 infection rate in assay [2] was 103% (inactive).
On the same counts, the results for `O=C(Nc1cnccc1Cl)N1CCN(Cc2ccc3c(c2)OC(F)(F)O3)CC1` (10 µM) are 0.0915 and 106% (inactive).
For `CS(=O)(=O)N1CCc2c(-c3cnc(N)nc3)nc(N3CCOCC3)nc21` (0.833333 µM), in that order: 0.0917 and 110% (inactive).
On the same counts, the results for `O.O.O.O.O=C([O-])CC(O)(CC(=O)[O-])C(=O)[O-].[Li+].[Li+].[Li+]` [lithium-citrate] (10 µM) are 0.239 and 89% (inactive).
For `Cc1cccc(C)c1-n1c(=O)c2cnc(Nc3ccc(N4CCN(C)CC4)cc3)nc2n2c3ccccc3nc12` (0.833333 µM), in assay [1], the morphology score is -0.0551. In addition, the SARS-CoV-2 infection rate in assay [2] is 104% (inactive).
For `COCCCC/C(=N\OCCN)c1ccc(C(F)(F)F)cc1` [fluvoxamine] (10 µM), in that order: 0.0586 and 90% (inactive).
On the same counts, the results for `CNC(=O)N(C)N=O` [nitrosodimethylurea] (10 µM) are 0.0639 and 106% (inactive).
On the same counts, the results for `Cc1ccc(C)c([C@H](O)CNC(C)C)c1` [benzenemethanol,-2,5-dimethyl-[[(1-methylethyl)amino]methyl]] (10 µM) are 0.0583 and 106% (inactive).
In the case of `Cc1cc(CN2CCN(c3c(Br)cnc4nc(-c5ccc(N6CCN(C)CC6)cc5)[nH]c34)CC2)no1` (10 µM), in assay [1], the morphology score came to 0.247. In addition, the SARS-CoV-2 infection rate in assay [2] was 116% (inactive).
For `Cc1ccc2c(c1)C(=O)[C@]1(O)CCN(c3ccccc3)C1=N2` (racemic) [blebbistatin-(+/-)] (10 µM), in that order: 0.464 and 90.8% (inactive).
On the same counts, the results for `CC[C@@H](C)Nc1cc(C(=O)N[C@H]2C[C@H]3CC[C@@H](C2)N3c2ccc(C(=O)C3CC3)cn2)c(C)cc1C(N)=O` (10 µM) are 0.188 and 98.5% (inactive).
`CCC[C@H](N[C@H]1CCc2cc(F)cc(F)c2C1)C(=O)Nc1cn(C(C)(C)CNCC(C)(C)C)cn1` (10 µM) gave a morphology score in assay [1] of 0.0166. Further, the SARS-CoV-2 infection rate in assay [2] was 102% (inactive).
Take `c1cc2c(cc1[C@H]1OC[C@H]3[C@@H]1CO[C@@H]3c1ccc3c(c1)OCO3)OCO2` [sesamin] (10 µM): the morphology score in assay [1] is -0.0737. The SARS-CoV-2 infection rate in assay [2] was 120% (inactive).
On the same counts, the results for `O=C1S/C(=C\c2ccc(OCc3cccc(B(O)O)c3)cc2)C(=O)N1Cc1ccc(F)cc1` (10 µM) are 0.0573 and 104% (inactive).
In assay [1], `CC[C@@](C)(Nc1ccnc(-c2c[nH]c3ncccc23)n1)C(=O)NCC(F)(F)F` [decernotinib] (10 µM) displayed a morphology score of 0.178. Further, the SARS-CoV-2 infection rate in assay [2] was 108% (inactive).
For `CC(C)c1cnn2c(NCc3ccccc3)cc(NCCCCCCN)nc12` (10 µM), in that order: 0.714 and 41% (active).
For `Nc1ncnc2nc(-c3ccc(N4CCOCC4)nc3)cc(-c3cccc(Br)c3)c12` (10 µM), in that order: 0.0544 and 108% (inactive).
For `Fc1ccccc1CNCc1ccc(-c2ccnc3[nH]ccc23)cc1` (10 µM), in that order: -0.0487 and 116% (inactive).
For the molecule `CCOc1cn(-c2ccc(F)cc2C)nc1C(=O)Nc1ccc(Oc2ccnc3cc(OC)c(OC)cc23)c(F)c1` (10 µM), in assay [1], the morphology score amounted to 0.685. In addition, the SARS-CoV-2 infection rate in assay [2] was 110% (inactive).

The record behind these values is the supplement of paper PMC13380429.
